Here are results for 24 compounds from PubChem BioAssay (NCATS).

Structures are written as SMILES. A number with no mark means an inactive call. Inconclusive results are not listed. Where a call stands in place of a potency, no number is given. Active and inactive are the calls of the source. Unless noted, calls follow the shape of the dose curve; as a rule, active = well fitted curve in either direction with a large enough effect (not every such curve was filed as active); inconclusive = small, poorly fitted or top-dose-only effect, or another doubt; inactive = flat fitted curve, though single readings scatter.

Lysosomal acid glucosylceramidase (Homo sapiens), sequence (P04062 whole entry, looked up): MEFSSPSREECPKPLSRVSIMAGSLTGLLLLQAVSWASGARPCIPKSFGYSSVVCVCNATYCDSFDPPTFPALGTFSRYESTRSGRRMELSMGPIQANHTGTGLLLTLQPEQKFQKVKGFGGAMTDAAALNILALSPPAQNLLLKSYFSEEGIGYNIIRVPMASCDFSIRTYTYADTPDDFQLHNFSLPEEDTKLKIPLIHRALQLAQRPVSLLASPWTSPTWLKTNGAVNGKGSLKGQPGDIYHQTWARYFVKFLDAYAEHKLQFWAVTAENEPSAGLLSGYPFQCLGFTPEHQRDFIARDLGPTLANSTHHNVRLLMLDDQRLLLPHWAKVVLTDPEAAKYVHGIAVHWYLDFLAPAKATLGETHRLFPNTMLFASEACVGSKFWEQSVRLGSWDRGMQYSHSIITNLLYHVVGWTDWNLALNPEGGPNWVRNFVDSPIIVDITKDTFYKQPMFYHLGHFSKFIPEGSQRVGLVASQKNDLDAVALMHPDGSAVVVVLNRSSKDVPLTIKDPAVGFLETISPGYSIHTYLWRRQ

The first test has as its target Lysosomal acid glucosylceramidase (Homo sapiens) (UniProt P04062). Description: Glucocerebrosidase-p2 (AID 348; in the data active = potency below about 10 µM; also: potency is read from the fitted curve at half-maximal effect). As to conditions: purified GBA, blue fluorogenic substrate, 40 min. In outline:
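Normal human glucocerebrosidase (0.2 nM) with blue fluorogenic substrate (80 uM final) in citrate/phosphate pH 5.9 with 10mM sodium taurocholate, 0.01% tween-20; 40 min RT, NaOH/glycine stop; fluorescence Ex 365/Em 440; AC50 from a titration from 0.6 nM upwards.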
On to `CC(C)CN1CCC2(CC1)CCN(C(=O)Oc1ccccc1)CC2`, for which the Potency was more than 11.4 µM.
With `CC(C)CN1CC2(CCN(C(=O)c3ccncc3)CC2)C1`, the Potency is more than 11.4 µM.
Regarding `O=C(Nc1cccc(F)c1)N1CCC2(CC1)CCN(C(=O)Oc1ccccc1)CC2`, the Potency is more than 11.4 µM.
As to `N#Cc1ccc(CN2CCCC3(CCN(C(=O)Oc4ccccc4)CC3)C2)cc1`, the Potency is more than 11.4 µM.
With `CS(=O)(=O)N1CCC2(CC1)CN(Cc1ccncc1)C2`, the Potency was more than 11.4 µM.
On to `O=C(c1ccncc1)N1CCC2(CC1)CN(Cc1ccccc1)C2`, for which the Potency is more than 11.4 µM.
Regarding `c1ccc(N2CC[C@@]3(CCCNC3)C2)nc1`, the Potency was more than 11.4 µM.
`c1ccc(N2CCC3(CCNCC3)CC2)cc1`: the Potency is more than 11.4 µM.
As for `COC(=O)N1CCC2(CCN(CC(C)C)CC2)CC1`, the Potency is more than 11.4 µM.
Regarding `c1cc(CN2CCC3(CCNCC3)CC2)ccn1`, the Potency is more than 11.4 µM.

Test system in the next test: not listed separately
In words: AP1 Signaling Pathway (AID 357). Conditions: ME-180 (cervical carcinoma) AP-1-bla reporter, EGF-induced, beta-lactamase ratio, 5 h; series mostly up to 17.2 µM. In outline:
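AP-1-bla ME-180 cells with beta-lactamase reporter under AP-1 response element, stimulated with EC50 EGF; compounds titrated, 5 hours at 37 degrees Celsius. CCF4 read at 460/530 nm ratio; positive and negative modulators judged by AC50.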
For `N#Cc1ccc(CN2CC[C@@]3(CCCN(C(=O)Oc4ccccc4)C3)C2)cc1`, the outcome was inactive.
For `O=C(Oc1ccccc1)N1CCC2(CCN(Cc3ccccc3)CC2)CC1`, the result was inactive.
Turning to `C[N+]1([O-])[C@@H]2CC(OC(=O)[C@@H](CO)c3ccccc3)C[C@@H]1[C@H]1O[C@H]12` (stereo partly specified), the outcome was inactive.
For the compound `CN1CCC2(CC1)CCN(C(=O)Oc1ccccc1)CC2`, the result was inactive.
As for `O=C(Nc1cccc(F)c1)N1CC2(CCN(C(=O)Oc3ccccc3)CC2)C1`, the result was inactive.
With `CN1CC[C@@]2(CCCN(C(=O)c3ccco3)C2)C1`, the result was inactive.
The same measure, in the same setting: as for `c1cnc(N2CC[C@@]3(CCCNC3)C2)nc1`, the entry is “inactive”; as for `COc1ccccc1CN1CC[C@@]2(CCCN(C(=O)Oc3ccccc3)C2)C1`, “inactive”.
`O=C(Nc1cccc(F)c1)N1CC[C@@]2(CCCN(C(=O)Oc3ccccc3)C2)C1`: the result was inactive.
On to `Cc1ccccc1-c1cncnc1NCCc1cnc[nH]1`, for which the outcome was inactive.
Same read-out and setting: as for `O=C(Nc1ccccc1)N1CC[C@@]2(CCCNC2)C1`, the entry is “inactive”.
In the case of `CN1CCCC2(CCN(C(=O)c3ccncc3)CC2)C1`, the outcome was inactive.
On the same count and under the same terms, as for `CC(C)CN1CCC2(CC1)CCN(C(=O)Oc1ccccc1)CC2`, the entry is “inactive”; as for `CC(C)CN1CC2(CCN(C(=O)c3ccncc3)CC2)C1`, “inactive”.
Consider `N#Cc1ccc(CN2CCC3(CC2)CCN(C(=O)Oc2ccccc2)CC3)cc1`, for which the outcome was inactive.
Turning to `O=C(Nc1cccc(F)c1)N1CCC2(CC1)CCN(C(=O)Oc1ccccc1)CC2`, the result was inactive.
As for `N#Cc1ccc(CN2CCCC3(CCN(C(=O)Oc4ccccc4)CC3)C2)cc1`, the result was inactive.
For `CS(=O)(=O)N1CCC2(CC1)CN(Cc1ccncc1)C2`, the result was inactive.
Take `O=C(c1ccncc1)N1CCC2(CC1)CN(Cc1ccccc1)C2`: the outcome was inactive.
For the compound `c1ccc(N2CC[C@@]3(CCCNC3)C2)nc1`, the result was inactive.
On to `c1ccc(N2CCC3(CCNCC3)CC2)cc1`, for which the result was inactive.
On the same count and under the same terms, to `COC(=O)N1CCC2(CCN(CC(C)C)CC2)CC1` belongs “inactive”; to `c1cc(CN2CCC3(CCNCC3)CC2)ccn1`, “inactive”; to `CCNC[C@H](O)c1cccc(O)c1`, “inactive”.

The target of the next test is Cytochrome P450 1A2 (Homo sapiens) (UniProt P05177). Description: p450-cyp1a2 (AID 410; calls by dose curve; also: potency is read from the fitted curve at half-maximal effect). As to conditions: recombinant CYP1A2, luciferin-ME demethylation, luminescence; series mostly up to 25.6 µM. The procedure, abridged: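 20nM CYP1A2, 100uM Luciferin-ME (=Km), 100mM KPO4; cpd 10 min RT; +NADPH regen, 60 min RT; stop/detect 20 min; luminescence. Normalized to furafylline 57 uM = full inhibition.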
Cytochrome P450 1A2 (Homo sapiens), sequence (P05177 whole entry, looked up): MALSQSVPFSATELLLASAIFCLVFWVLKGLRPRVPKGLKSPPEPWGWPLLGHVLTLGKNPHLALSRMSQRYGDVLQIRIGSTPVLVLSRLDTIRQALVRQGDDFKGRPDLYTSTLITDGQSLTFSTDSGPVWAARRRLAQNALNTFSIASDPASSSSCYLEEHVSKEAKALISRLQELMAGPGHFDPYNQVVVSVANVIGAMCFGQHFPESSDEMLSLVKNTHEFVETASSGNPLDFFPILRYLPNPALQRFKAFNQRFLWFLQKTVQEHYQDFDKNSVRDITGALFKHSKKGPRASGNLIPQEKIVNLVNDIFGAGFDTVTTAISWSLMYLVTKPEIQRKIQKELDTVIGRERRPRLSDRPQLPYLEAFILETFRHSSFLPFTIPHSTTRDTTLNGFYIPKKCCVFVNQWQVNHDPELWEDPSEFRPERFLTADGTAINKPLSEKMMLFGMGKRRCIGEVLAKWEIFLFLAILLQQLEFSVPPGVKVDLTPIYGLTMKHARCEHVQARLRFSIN
`N#Cc1ccc(CN2CC[C@@]3(CCCN(C(=O)Oc4ccccc4)C3)C2)cc1`: the Potency was 12.6 µM (active).
On to `O=C(Oc1ccccc1)N1CCC2(CCN(Cc3ccccc3)CC2)CC1`, for which the Potency result was “inactive”.
`C[N+]1([O-])[C@@H]2CC(OC(=O)[C@@H](CO)c3ccccc3)C[C@@H]1[C@H]1O[C@H]12` (stereo partly specified): the Potency entry is “inactive”.
Same read-out and setting: as for `CN1CCC2(CC1)CCN(C(=O)Oc1ccccc1)CC2`, the entry is “inactive”; as for `O=C(Nc1cccc(F)c1)N1CC2(CCN(C(=O)Oc3ccccc3)CC2)C1`, 12.6 µM (active); as for `CN1CC[C@@]2(CCCN(C(=O)c3ccco3)C2)C1`, “inactive”.
Same read-out and setting: as for `c1cnc(N2CC[C@@]3(CCCNC3)C2)nc1`, the figure is 25.1 µM (active); as for `COc1ccccc1CN1CC[C@@]2(CCCN(C(=O)Oc3ccccc3)C2)C1`, 10 µM (active); as for `O=C(Nc1cccc(F)c1)N1CC[C@@]2(CCCN(C(=O)Oc3ccccc3)C2)C1`, 15.8 µM (active).
In the case of `Cc1ccccc1-c1cncnc1NCCc1cnc[nH]1`, the Potency was 5.01 µM (active).
For `CN1CCCC2(CCN(C(=O)c3ccncc3)CC2)C1`, the Potency result was “inactive”.
For `CC(C)CN1CCC2(CC1)CCN(C(=O)Oc1ccccc1)CC2`, the Potency result is “inactive”.
`CC(C)CN1CC2(CCN(C(=O)c3ccncc3)CC2)C1`: the Potency entry was “inactive”.
For the compound `N#Cc1ccc(CN2CCC3(CC2)CCN(C(=O)Oc2ccccc2)CC3)cc1`, the Potency entry is “inactive”.
On the same count and under the same terms, to `O=C(Nc1cccc(F)c1)N1CCC2(CC1)CCN(C(=O)Oc1ccccc1)CC2` belongs “inactive”.
Take `N#Cc1ccc(CN2CCCC3(CCN(C(=O)Oc4ccccc4)CC3)C2)cc1`: the Potency result is “inactive”.
With `O=C(c1ccncc1)N1CCC2(CC1)CN(Cc1ccccc1)C2`, the Potency entry was “inactive”.
Same read-out and setting: to `c1ccc(N2CC[C@@]3(CCCNC3)C2)nc1` belongs “inactive”; to `c1ccc(N2CCC3(CCNCC3)CC2)cc1`, “inactive”; to `COC(=O)N1CCC2(CCN(CC(C)C)CC2)CC1`, “inactive”.
`c1cc(CN2CCC3(CCNCC3)CC2)ccn1`: the Potency result is “inactive”.
`CCNC[C@H](O)c1cccc(O)c1`: the Potency entry was “inactive”.
